Measured values as given in PubChem BioAssay (EPA / NIEHS).
Several values for one entry are separate records, joined by “and”; a condition that tells them apart may be missing. Identical values can stand only once. Some structures have more than one record in an assay (separate samples or runs), and their calls can disagree. Activity calls are given as the source filed them. Rule for the calls: active = hit-call score of the fitted dose curve at least 0.9, where 1 is the maximum; inconclusive = response in the unintended direction; inactive = score below 0.9.

target: Estrogen receptor (Homo sapiens) (UniProt P03372); assay: OT_ER_ERaERa_1440: Odyssey Thera (OT) 24-hour HEK293T Protein-Complementation Assay for Estrogen Receptor-alpha/-alpha Homodimer (AID 2283349);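 note: hits raise fluorescence above DMSO for agonists and antagonists alike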
Sequence (P03372 whole entry, looked up, the tested form may be a part): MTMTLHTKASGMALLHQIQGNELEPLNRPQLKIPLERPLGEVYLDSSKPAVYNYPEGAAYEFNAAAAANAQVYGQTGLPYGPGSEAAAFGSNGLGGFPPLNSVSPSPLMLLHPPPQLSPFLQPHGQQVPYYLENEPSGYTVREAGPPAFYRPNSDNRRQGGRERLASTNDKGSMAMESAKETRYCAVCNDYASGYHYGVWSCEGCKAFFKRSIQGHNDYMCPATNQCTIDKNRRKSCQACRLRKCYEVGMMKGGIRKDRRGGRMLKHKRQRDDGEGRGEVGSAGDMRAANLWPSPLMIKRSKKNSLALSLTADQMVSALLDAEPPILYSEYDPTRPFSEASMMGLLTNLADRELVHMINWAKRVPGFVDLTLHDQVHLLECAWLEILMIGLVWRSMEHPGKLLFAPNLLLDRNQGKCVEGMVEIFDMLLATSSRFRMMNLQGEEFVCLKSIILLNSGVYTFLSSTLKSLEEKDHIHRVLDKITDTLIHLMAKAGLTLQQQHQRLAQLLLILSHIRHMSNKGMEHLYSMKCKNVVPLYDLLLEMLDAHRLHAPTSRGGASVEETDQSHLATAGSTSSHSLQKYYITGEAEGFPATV
Description: OT_ER_ERaERa_1440 is a cell-based assay that uses HEK293T, a human kidney cell line, with measurements taken at 24 hours after chemical dosing in a 384-well plate.OT_ER_ERaERa_1440 is one of one assay component(s) measured or calculated from the OT_ER_ERaERa_1440 assay. It is designed to make measurements of protein fragment complementation, a form of binding reporter, as detected with fluorescence intensity signals by Protein-fragment Complementation technology.Data from the assay component OT_ER_ERaERa_1440 was analyzed into 1 assay endpoint. This assay endpoint, OT_ER_ERaERa_1440, was analyzed in the positive analysis fitting direction relative to DMSO as the negative control and baseline of activity. Using a type of binding reporter, measures of receptor for gain-of-signal activity can be used to understand the binding at the pathway-level as they relate to the gene ESR1. Furthermore, this assay endpoint can be referred to as a primary readout, because the performed assay has only produced 1 assay endpoint. To generalize the intended target to other relatable targets, this assay endpoint is annotated to the nuclear receptor intended target family, where the subfamily is steroidal.
Protein-fragment complementation assay, or PCA, is a method for the identification and quantification of protein-protein interactions. In the PCA, the proteins of interest ("bait" and "prey") are each covalently linked to fragments of a third protein (e.g. DHFR, which acts as a "reporter"). Interaction between the bait and the prey proteins brings the fragments of the reporter protein in close proximity to allow them to form a functional reporter protein whose activity can be measured. The OT ER alpha / ER alpha assay is a homodimer PCA of the ligand binding domain (amino acids 310-547) of human ER alpha stably expressed in HEK293T cells. […] Fluorescent signal in the basal state of the assay is very low and is primarily punctuate and cytoplasmic. Modulation of this assay is quantified as an increase in mean fluorescence intensity in the nucleus (for agonists) or in the nucleus and cytoplasm (antagonists) relative to vehicle controls, and can be quantified on a high content imaging device or a laser scanning cytometer. The latter instrument is favored for this assay because of the rapid mode of data acquisition, the ability to acquire data from the entire cell population in a well (as opposed to a fraction of the well on the high content devices) and the larger dynamic range typically achieved with this instrument. To assess sensitivity of the ER alpha/ER alpha LBD assay to ligand, cells were treated with the ER agonist 17 beta-estradiol (E2) in 10-point concentration- response format for 24 hours and monitored response on a laser scanning plate cytometer (Acumen eX3; TTP Lab Tech).

Row | Compound | outcome | AC50
1 | CCOc1ccc(C(C)(C)COCc2cccc(Oc3ccccc3)c2)cc1 | inactive | 
2 | CCCCC(CC)COP(=O)(Oc1ccccc1)Oc1ccccc1 (stereo not given) | inactive | 
3 | CCOP(=S)(Oc1ccc([N+](=O)[O-])cc1)c1ccccc1 (stereo not given) | inactive | 
4 | c1cc2c3c(cccc3c1)CC2 | inactive | 
5 | O=[N+]([O-])c1ccc(Cl)c(Cl)c1 | inactive | 
6 | CCCCc1ccccc1 | inactive | 
7 | [N-]=[N+]=[N-] | inactive | 
8 | O=P1(N(CCCl)CCCl)NCCCO1 (stereo not given) | inactive | 
9 | Cc1ccc(N)cc1N | inactive | 
10 | CC(Cc1ccc(OCC(=O)O)cc1)NCC(O)c1csc(C(F)(F)F)n1 (stereo not given) | inactive | 
11 | CCOP(=S)(OCC)SCSCC | inactive | 
12 | O=S1(=O)OCC2C(CO1)C1(Cl)C(Cl)=C(Cl)C2(Cl)C1(Cl)Cl (stereo not given) | inactive | 
13 | CCCCc1ccc(O)cc1 |  | 41.4 µM (active)
14 | CCC(C)(C)c1ccc(O)cc1 |  | 14.9 µM (active)
15 | ClC1=C(Cl)C2(Cl)C3C(Cl)C(Cl)CC3C1(Cl)C2(Cl)Cl (stereo not given) | inactive | 
16 | Nc1ccc2ccccc2c1 | inactive | 
17 | ClC(Cl)c1ccccc1 | inactive | 
18 | CCCCN(CCCC)SN(C)C(=O)Oc1cccc2c1OC(C)(C)C2 | inactive | 
19 | O=NN1CCCC1 |  | 12.1 µM (active)
20 | O=C(O)CF | inactive | 

Row | Compound | outcome | AC50
21 | O=C(CBr)OCc1ccccc1 | inactive | 
22 | CN(C)C(=O)Cl | inactive | 
23 | CCCCCCCc1ccc(O)cc1 | inactive | 24.5 µM (active) and 23.2 µM (active)
24 | Cc1cccc(N)c1 | inactive | 
25 | O=P(Oc1ccccc1)(Oc1ccccc1)Oc1ccccc1 |  | 12.4 µM (active)
26 | O=C(O)C1C(C(=O)O)C2(Cl)C(Cl)=C(Cl)C1(Cl)C2(Cl)Cl (stereo not given) | inactive | 
27 | CC(Cl)(Cl)C(=O)O | inactive | 
28 | O=[N+]([O-])c1ccccc1 | inactive | 
29 | O=P(OCC(Br)CBr)(OCC(Br)CBr)OCC(Br)CBr (stereo not given) | inactive | 
30 | CCN(CC)c1ccccc1 | inactive | 
31 | Cc1ccc([N+](=O)[O-])cc1C | inactive | 
32 | Nc1ccc(Cl)cc1 | inactive | 
33 | O=S(=O)(c1ccc(O)cc1)c1ccc(O)cc1 |  | 46.8 µM (active)
34 | CCOS(=O)(=O)OCC | inactive | 
35 | O=c1ssc(Cl)c1Cl | inactive | 
36 | COC(N)=O | inactive | 
37 | CO/N=C(/C(=O)OC)c1ccccc1COc1ccccc1C |  | 76.4 µM (active)
38 | CC(C)(C)OOC(C)(C)C | inactive | 
39 | Nc1cc2c3c(c1)C(c1ccccc1)=N[C@@H](NC(=O)c1cccnc1)C(=O)N3CC2 | inactive | 
